Among the data in ChEMBL document CHEMBL4513216, “Probing the Open Global Health Chemical Diversity Library for Multistage-Active Starting Points for Next-Generation Antimalarials” (ACS Infect Dis, 2020) are INHIBITION values, retold here.

The campaign covered roughly 69,000 compounds. About 8,600 (12%) showed an effect of 50% or more. The full list was thinned out, with strong results kept by preference.

The test system of this assay is Plasmodium berghei. As to the kind of experiment: Screen against P. berghei liver stage (PbLuc), transformed with Luciferase, at 10uM. The assay is classed as functional, HepG2. The note with it: tested at 10 uM.
As for `CCCn1ncc(C(=O)N2CCN(C3Cc4ccccc4C3)CC2)c1C`, the INHIBITION was -20.8%. The same measure for `CCOCC(=O)N1C[C@@H](O)[C@H](N2CCN(c3ccccc3)CC2)C1`: -3.25%; for `CC(C)Cc1nc(OCC(N)=O)c(C#N)c2c1CCCC2`: 51%; for `Cc1ccc(CNC(=O)N2CCOCC2C2CC2)cc1F` (stereo not drawn): 49.3%.

`O=c1ccc2c(n1CC1CC1)CCC(NCc1cccs1)C2` (stereo not drawn): the INHIBITION is recorded as 92.8%. To `CCC1CCCCN1C(=O)Cn1nc(-c2cc(C)oc2C)cc(N)c1=O` (stereo not drawn) belongs 37.5%. The same measure for `CN(C)[C@H]1CN(C(=O)CCCc2ccc(F)cc2)C[C@@H]1C1CC1`: 28.4%. For `c1ccc(COC[C@H]2CC[C@H]3[C@H](CCN3Cc3ccco3)O2)nc1`, the INHIBITION is reported as 51.3%. To `O=S1(=O)c2cccnc2OC(Cc2ccccc2)CN1CC1CC1` (stereo not drawn) belongs 24.5%; to `CCOc1ccc(CNC(C)c2cccc(S(=O)(=O)NC)c2)cc1` (stereo not drawn), 46.6%; to `CO[C@H]1CCN(C(=O)c2cc(C)on2)[C@H]1Cc1ccncc1`, -15.9%. On to `Cc1cc(N2CCC(N(C)C(=O)c3cccs3)CC2)nc(C)n1`, for which the INHIBITION was found to be 22%. The same measure for `O=C(CCc1ccccc1Cl)NS(=O)(=O)c1ccc2c(c1)OCCO2`: -19.265%; for `Cn1nnnc1SCC(=O)N1CCN(C(=O)C2CC2c2cccs2)CC1` (stereo not drawn): -40.4%. Consider `CCOCC1c2c(cnn2C)CCN1C(=O)c1cc(C)on1` (stereo not drawn), for which the INHIBITION is 37.6%. On to `COc1cccc2cc(CNCc3ccnc(N(C)C)c3)oc12`, for which the INHIBITION worked out at -4.94%. The same measure for `Fc1ccc(OCc2noc(CN3CCc4cncnc4C3)n2)cc1`: 50.4%; for `O=S(=O)(NCCC(O)c1ccoc1)c1ccc(Cl)s1` (stereo not drawn): -5.22%; for `Cc1nc(CNc2cccc(Cl)c2Cl)cs1`: 50%. In the case of `CC(NC(=O)c1cccs1)C(=O)NCc1ccccn1` (stereo not drawn), the INHIBITION was found to be 21.6%. The same measure for `CCN1CC[C@@]2(C(=O)N(C)C)CCN(S(=O)(=O)c3ccccc3)CC[C@@H]12`: -89.8%; for `CNC(=O)N1C[C@@H]2C[C@H](C(=O)Nc3cccnc3)[C@H](C1)O2`: 54.4%. The same measure for `CSCC[C@H](N)C(=O)NCc1cc2n(n1)CCCN(C(=O)C1CCC1)C2`: 28.5%; for `OC(CNCCc1nnc2ccccn12)c1ccc2c(c1)OCO2` (stereo not drawn): -20.5%. To `O=C(NC1CCC1)[C@@H]1CCO[C@@H]2CCN(C3CCCC3)C[C@@H]21` belongs 53.4%; to `COCCN1CC(c2cc(O)nc(NC(C)C)n2)CC1=O` (stereo not drawn), -17.7%; to `CC(C)CCC1=NC2(CCN(C(=O)N3CCN(C)CC3)CC2)C(=O)N1`, -23.5%. On to `COCCN(Cc1ccccn1)Cc1sccc1C`, for which the INHIBITION was 15.2%. To `CC(C)COc1cccc(-c2nc3c([nH]2)CCNC3)c1` belongs 41.5%.

On to `Cc1nn(C)c(N(C)C)c1CNC1CCc2c(Cl)cccc21` (stereo not drawn), for which the INHIBITION stood at 19.915%.

Regarding `COCCN1CCO[C@@H]2CN(C(=O)c3ccc4[nH]ccc4c3)CC[C@@H]2C1`, the INHIBITION was 1.36%. Consider `Cc1nn(C)c2cnn(CC(=O)NCc3ccccc3F)c12`, for which the INHIBITION was 41.6%. The same measure for `COCCN1CCC2(CCCN(C(=O)c3cncn3C)C2)CC1`: 49.7%; for `COCCC(=O)N1CCOCC2(CCN(Cc3cccs3)C2)C1` (stereo not drawn): -5.31%. To `O=C(C1CCC1)N1CCC(C(=O)N2CCC(c3ccc(F)cc3)C2)CC1` (stereo not drawn) belongs 62.8%; to `Cn1cnc2c1CCN(Cc1csc(Cc3ccccc3)n1)C2`, -3.7%; to `Cc1cc(C)c2c(N3CCN(Cc4ncccc4C)CC3)ncnc2n1`, 58.1%. As to `CCn1cc(CN(C)S(=O)(=O)c2ccccc2)cn1`, the INHIBITION worked out at 35.8%. As to `COc1ccc(-c2cc(N)on2)cc1`, the INHIBITION is -3.34%. To `O=C(Cc1cccs1)N1C[C@@H]2CN(Cc3ccoc3)CCO[C@@H]2C1` belongs 24.1%. Turning to `CC(C)c1nnc(N2C[C@H]3CC[C@@H](C2)N(CC2CCC2)C3)s1`, the INHIBITION was 44.6%.

On to `Cc1cccc(C(=O)N2CC[C@@H]3[C@H]2CCC(=O)N3c2ccccc2)n1`, for which the INHIBITION is listed as 65.7%.

`CSCc1noc(CNC(=O)[C@H]2CNC[C@@H](C(=O)N3CCCC3)C2)n1`: the INHIBITION is recorded as 38.5%. The same measure for `Cc1cc(-c2cnc(NC3CCCC3)nc2-c2ccoc2)on1`: 41.2%; for `Cc1ccc(CN2CC(C(=O)Nc3ccccc3)C3(CCOCC3)C2)s1` (stereo not drawn): 45.8%. To `CC(=O)N1CCCC(c2ccc(Cc3ccccc3)cn2)C1` (stereo not drawn) belongs 37.6%; to `Cn1ccc(-c2cc(C(=O)N3CCC(O)CC3)c3ccccn23)n1`, 42.1%; to `CCc1cc(CNC(=O)C2CCCN(C(=O)NCC(C)C)C2)[nH]n1` (stereo not drawn), 22.5%. The same measure for `CC1CCN(CCNCc2cc(-c3ccccc3)cn3nnnc23)CC1`: 23.2%; for `Cc1nc2c(c(=O)[nH]1)CCN(C(=O)c1[nH]nc3c1CC(C)CC3)C2` (stereo not drawn): 15.2%; for `Cc1ccccc1CN(Cc1ccncc1)CC(C)C`: 21.5%. Regarding `CCN1CCN(C)C2(CCN(Cc3ccsc3)CC2)C1=O`, the INHIBITION was 17.4%. To `CNC(=O)[C@@]12CCCN(c3ncccn3)[C@@H]1CN(C)C2` belongs -17.4%. To `COc1ccc(Cl)cc1C(=O)N(C)Cc1cc(C)on1` belongs -4.16%.

Turning to `CN1CCn2c(-c3cccc(F)c3)cnc2C12CCN(CC1CC1)CC2`, the INHIBITION is listed as 8.85%.

In the case of `O=C1CCC2(CCNCC2)CN1Cc1nnc2ccccn12`, the INHIBITION was determined as 42.1%. On to `CCC(CC)(CNC(=O)OC(C)(C)C)NC(=O)C1CCCO1` (stereo not drawn), for which the INHIBITION is given as 56.6%. On to `CNC(=O)Cc1ccc(NC(=O)NC2(c3cccc(F)c3)CC2)cc1`, for which the INHIBITION is 9%. The same measure for `CCCn1cc(NC(=O)c2ccc(S(=O)(=O)CC)cc2)ccc1=O`: 60.3%; for `Cc1cc(C)n(CC2CN(CC(=O)NC3CCCC3)CCO2)n1` (stereo not drawn): 0.706%; for `CS(=O)(=O)NCc1ncn2c1CN(Cc1cccs1)CCC2`: -17.9%.

In the case of `Cc1ccc(OCC(=O)N2CCCC(n3nc(C)nc3C)C2)cc1` (stereo not drawn), the INHIBITION is recorded as 25.1%. To `CS(=O)(=O)N[C@@H]1CN(Cc2ccc3ccccc3c2)C[C@H]1O` belongs -6.88%.
